Data as given in PubChem BioAssay AID887 (National Center for Advancing Translational Sciences (NCATS), 2007).
The campaign covered roughly 74,000 compounds. About 1,100 (1.5%) were called active. About 5% were inconclusive and are not listed. Calls come from the whole dose curve; as a rule, active = well fitted inhibition curve with a large enough effect; inconclusive = small, poorly fitted or top-dose-only effect; inactive = no such curve, though single readings can be large or run the other way. This excerpt belongs to a sample that is enriched for actives.
% is set by controls: 0 for no effect and ±100 for the full control effect; potency is the fitted concentration of half-maximal effect.
Note: nearly all actives have a fitted effect of over 55% in size.

What follows are compounds tested against Polyunsaturated fatty acid lipoxygenase ALOX15 (Homo sapiens) (UniProt P16050) (assay: qHTS Assay for Inhibitors of 15-hLO (15-human lipoxygenase)). Details: purified 15hLO-1, xylenol orange hydroperoxide absorbance; series mostly up to 57.1 µM; activity change, negative = inhibition: at the top concentration.
Sequence of Polyunsaturated fatty acid lipoxygenase ALOX15 (Homo sapiens) (P16050 whole entry, looked up): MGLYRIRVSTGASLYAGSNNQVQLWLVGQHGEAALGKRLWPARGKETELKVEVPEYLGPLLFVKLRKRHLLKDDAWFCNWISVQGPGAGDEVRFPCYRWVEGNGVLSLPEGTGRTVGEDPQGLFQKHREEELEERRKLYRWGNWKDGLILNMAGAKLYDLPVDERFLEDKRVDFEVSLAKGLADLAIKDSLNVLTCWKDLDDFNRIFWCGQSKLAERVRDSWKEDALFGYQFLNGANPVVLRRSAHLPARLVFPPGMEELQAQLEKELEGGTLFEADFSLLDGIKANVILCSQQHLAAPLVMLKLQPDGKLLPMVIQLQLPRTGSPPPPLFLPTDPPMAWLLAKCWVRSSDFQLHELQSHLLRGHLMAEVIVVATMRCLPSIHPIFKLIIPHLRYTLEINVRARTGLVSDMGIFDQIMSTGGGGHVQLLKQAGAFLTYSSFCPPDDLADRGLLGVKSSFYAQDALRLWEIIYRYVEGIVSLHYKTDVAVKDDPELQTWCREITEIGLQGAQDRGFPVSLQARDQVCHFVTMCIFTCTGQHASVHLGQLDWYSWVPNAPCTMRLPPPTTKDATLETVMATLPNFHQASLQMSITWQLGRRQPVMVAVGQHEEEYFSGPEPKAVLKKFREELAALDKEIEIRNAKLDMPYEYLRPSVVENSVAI
From the text: Assay Overview: NIH Molecular Libraries Screening Centers Network [MLSCN] NIH Chemical Genomics Center [NCGC] MLSCN Grant: MH081283-01A1 PI Name: Holman, T.R., University of California, Santa Cruz Human lipoxygenase 15hLO-1 is a member of the closely related lipoxygenase family of enzymes which catalyze the site-specific oxidation of arachidonic acid to various hormone precursor molecules and as such is a candidate for drug development in a variety of disease areas, such as cancer and inflammation. Inhibition of 15hLO-1 activity was screened by utilizing arachidonic acid as a substrate. The extent of hydroperoxide product formation was measured by a secondary chromogenic reaction in which xylenol orange (XO, Sigma-Aldrich, cat. number 39,818-7) reacts with the ferric ions produced from the reaction between the hydroperoxide and ferrous ions. The Fe(III)-XO complex is characterized with red-shifted absorbance at 560 nm. A purified preparation of human 15hLO-1 was supplied by Professor Ted Holman, University of California, Santa Cruz.
Assay Protocol: Buffer: 25 mM Hepes pH 7.5, 0.01% Triton X-100. Reagents/Controls: Buffer in columns 3 and 4 as negative control (no enzyme). Substrate solution: 50 uM arachidonic acid (Sigma-Aldrich, St. Louis, MO) final concentration dispensed throughout the plate. Enzyme: 40 nM 15hLO-1 final concentration in columns 1, 2, 5-48. Column 1 is neutral (100% activity). Column 2 contained pin-transferred titration of NDGA (nordihidroguaiaretic acid, Sigma-Aldrich, N 5023, top concentration 10 mM in DMSO, then 1:2 dilution in duplicate). (Dilution factor: 23 nL into 4 uL.) Chromogenic detection reagent (divalent iron/xylenol orange, Fe-XO): 200 uM xylenol orange plus 300 uM ferrous ammonium sulfate prepared freshly in 50 mM sulfuric acid. Assay Steps: Three uL of enzyme were dispensed to 1536-well Greiner black clear bottom plates. Compounds and controls (23 nL) were transferred via Kalypsys PinTool. The plates were incubated for 15 min at room temperature, and then 1 uL of substrate solution was added to start the reaction. After room temperature incubation for 6 minutes, 4 uL of Fe-XO solution was added to each well followed by a short spin (1000 rpm, 15 sec) and the plates were then incubated for 30 min. The absorbance at 405 and 573 nm were measured using ViewLux (Perkin-Elmer) High-throughput CCD imager and absorbance protocol settings. The 573-to-405 absorbance ratio was used to compute reaction progress.
In the case of `Clc1ccc(C(c2ccc(Cl)cc2)n2cc[n+](C[C@@H](OCc3ccc(Cl)cc3Cl)c3ccc(Cl)cc3Cl)c2)cc1`, the Potency is reported as 20 µM (active).
In the case of `CN(C)C1C(=O)C(C(N)=O)=C(O)[C@@]2(O)C(=O)C3=C(O)c4c(O)cccc4[C@@](C)(O)C3C[C@@H]12` (stereo not given in full), the “activity change, negative = inhibition” value is reported as 3.68% [at 25.6 µM] (inactive).
For `CC(=O)OC1C2CCC3C1(CC(O)[C@@]1(O)[C@@H](CC(O)C1(C)C)[C@]3(C)O)C[C@@]2(C)O` (stereo not given in full), the “activity change, negative = inhibition” value was 1.91% (inactive).
In the case of `COc1ccc2c3c1OC1CC(O)C=C[C@@]31CCN(C)C2` (stereo not given in full), the “activity change, negative = inhibition” value is reported as -0.861% (inactive).
For `CC1=CC(=O)C2=C(C)C[C@H](O)[C@H]3[C@H](C)C(=O)O[C@@H]3C12` (stereo not given in full), the “activity change, negative = inhibition” value was 0.0263% [at 25.6 µM] (inactive).
`CNCC[C@H](Oc1ccc(C(F)(F)F)cc1)c1ccccc1` was tested, and the Potency was “inactive”.
For `CC(C)(Cc1c[nH]c2ccc(Cl)cc12)NCCOc1ccccc1OCC1CC1`, the Potency was 12.6 µM (active).
With `C[C@@]12CCC3C(CC[C@@H]4CC(O)CC[C@@]34C)C1CCC2O` (stereo not given in full) the “activity change, negative = inhibition” value was 0.523% (inactive).
`CNC(C)[C@@H](O)c1ccccc1` (stereo not given in full) was tested, and the “activity change, negative = inhibition” value was 1.77% (inactive).
For `COC(=O)N(c1ccc(OC)cc1)P1(=S)OCCC(C)O1` (stereo not given), the Potency was 3.98 µM (active).
`CC[C@@H]1CN2CC[C@@H]1C[C@H]2[C@H](O)c1ccnc2ccc(OC)cc12` was tested, and the “activity change, negative = inhibition” value was -20.9% [at 25.6 µM] (inactive).
`CCN1C[C@]2(COC)C(O)C[C@H](OC)[C@@]34C5C[C@]6(O)C(OC)C(O)[C@](OC(C)=O)(C5C6OC(=O)c5ccccc5)C(C(OC)C23)C14` (stereo not given in full) was tested, and the “activity change, negative = inhibition” value was -2.83% (inactive).
With `CCC(C)C(=O)O[C@@H]1C[C@@]2(C)C(c3ccoc3)OC(=O)CC23OC2(C)O[C@@]14[C@@]1(C)C(CC(=O)OC)C5(C)CC1(O)C(O)(C5OC(=O)C1(C)OC1C)C(OC(C)=O)[C@@]34O2` (stereo not given in full) the “activity change, negative = inhibition” value was 1.08% (inactive).
With `CN1C2CC3CC1C(O3)C2O` (stereo not given) the “activity change, negative = inhibition” value was -1.11% (inactive).
`N#Cc1c(Cl)c(Cl)c(Cl)c(C#N)c1Cl` was tested, and the “activity change, negative = inhibition” value was -5.52% (inactive).
